Data on 40 molecules can be found in PubChem BioAssay (EPA / NIEHS).

Results filed as inconclusive are left out. Active and inactive are the calls of the source. Rule for the calls: active = hit-call score of the fitted dose curve at least 0.9, where 1 is the maximum; inconclusive = response in the unintended direction; inactive = score below 0.9.

This experiment in a line: ATG_GAL4_TRANS: Attagene TRANS-FACTORIAL HepG2 Assay for GAL4 (Internal Marker) (AID 2282976). The settings on record: HepG2 Attagene TRANS GAL4 internal marker reporter. How it is done:
ATG_TRANS is a cell-based, multiplexed-readout assay that uses HepG2, a human liver cell line, with measurements taken at 24 hours after chemical dosing in a 24-well plate.ATG_GAL4_TRANS is one of 30 assay component(s) measured or calculated from the ATG_TRANS assay. It is designed to make measurements of mRNA induction, a form of inducible reporter, as detected with fluorescence intensity signals by Reverse transcription polymerase chain reaction (RT-PCR) and Capillary electrophoresis technology.Data from the assay component ATG_GAL4_TRANS was analyzed into 1 assay endpoint. This assay endpoint, ATG_GAL4_TRANS, was analyzed in the positive analysis fitting direction relative to DMSO as the negative control and baseline of activity. Using a type of inducible reporter, measures of mRNA for gain-of-signal activity can be used to understand the background control at the transcription factor-level as they relate to the gene . Furthermore, this assay endpoint can be referred to as a secondary readout, because this assay has produced multiple assay endpoints where this one serves a background control function. To generalize the intended target to other relatable targets, this assay endpoint is annotated to the background measurement intended target family, where the subfamily is baseline control.
Human liver HepG2 cells are transiently transfected with multiple reporter transcription units (MRTUs) in 6-well plates using FuGene 6 reagent (Roche; 3 ml FuGene/1 mg DNA). The MRTU constructs are regulated by a cis-regulating element (promoter). […] A major difference between the CIS and TRANS system is that in CIS activities of endogenous TFs are measured, whereas the TRANS assay evaluates changes in activities of exogenous, chimeric NR-Gal4 proteins. […] At the end of 24 hour incubation, total RNA was isolated using TriZol reagent (Invitrogen). The isolated RNA is then reverse-transcribed using oligo(dT) primer and Mo-MLV reverse transcriptase (Invitrogen) with DNAse I (Ambion) treatment for 30 min. The one-tenth of the produced cDNA was amplified by PCR using Taq DNA polymerase (Invitrogen) and two reporter sequence-specific primers. The PCR products were fluorescently labeled by primer extension with 6-arboxyfluorescein (6-FAM) 5'-labeled reporter sequence-specific primer (2 min at 95 C, 20 s at 68 C and 10 min at 72 C) and these products were digested with 5U of HpaI (New England Biolabs) for 2h at 37 C. The fragments were purified using Qiaquick PCR columns (Qiagen), analyzed on an ABI 3130xL genetic analyzer (Applied Biosystems) with peak positions identified by using a set of X-rhodamine (ROX)-labeled MapMarker1000 molecular weight standards (BioVentures). The raw capillary electrophoresis data was processed using Attagraph software (Attagene).
Take `Clc1ccc(-c2ccccc2)cc1`: the result was inactive.
The same measure for `CCOC(=O)N(C)N=O`: “inactive”; for `CCC(C)(C)O`: “inactive”; for `O=[N+]([O-])O.O=[N+]([O-])O.[Cd]`: “inactive”.
The same measure for `CC(C)(Cl)Cl`: “inactive”.
Regarding `CCCC=NO`, the call was inactive.
The same measure for `CN(C)CCC#N`: “inactive”; for `N#CCCCl`: “inactive”.
The entry for `C#CC1(O)CCCCC1` is “inactive”.
Consider `Nc1ccccc1`, for which the call was inactive.
The entry for `CCCCCCC1CCOC1=O` (stereo not given) is “inactive”; for `CCOC(=O)COc1ccc(Cl)cc1Cl` it is “inactive”; for `CCC(=O)c1ccc(Cl)cc1` it is “inactive”.
The same measure for `O=CNC(N1CCN(C(NC=O)C(Cl)(Cl)Cl)CC1)C(Cl)(Cl)Cl` (stereo not given): “inactive”; for `COCC(=O)N(c1c(C)cccc1C)N1CCOC1=O`: “inactive”.
The entry for `C=CC(=O)OC` is “inactive”; for `O=C=Nc1ccccc1` it is “inactive”; for `S=c1[nH]c2ccccc2[nH]1` it is “inactive”.
`CCc1cc(C)cc(CC)c1-c1c(OC(=O)C(C)(C)C)n2n(c1=O)CCOCC2`: the call was inactive.
The same measure for `O=[N+]([O-])O`: “inactive”; for `ClCC(Cl)Cl`: “inactive”.
The same measure for `Cc1ncc(C[n+]2csc(CCO)c2C)c(N)n1`: “inactive”; for `[N-]=[N+]=CC(=O)OC[C@H](N)C(=O)O`: “inactive”.
The entry for `CCC[N+](=O)[O-]` is “inactive”.
Consider `N#CC(c1ccccc1)c1ccccc1`, for which the molecule was classed as inactive.
The same measure for `[Cl-].[Cl-].[Cl-].[Yb+3]`: “inactive”; for `Oc1cc(Cl)ccc1Cl`: “inactive”.
The same measure for `CC(C)CCCCCCCOC(=O)c1ccccc1C(=O)OCCCCCCCC(C)C`: “inactive”.
The same measure for `O=C(CCN1CC1)OCC(CO)(COC(=O)CCN1CC1)COC(=O)CCN1CC1`: “inactive”; for `Nc1ccc([N+](=O)[O-])cc1N`: “inactive”.
With `C=CCN(CC=C)C(=O)C(Cl)Cl`, the result was inactive.
On to `N#Cc1cccc(C#N)c1`, for which the outcome was inactive.
As to `O=C(O)CCCc1ccc(N(CCCl)CCCl)cc1`, the result was inactive.
Regarding `C[N+](C)(C)CC(=O)O`, the result was inactive.
The same measure for `C=COCCCl`: “inactive”; for `O=P(O)(Oc1ccccc1)Oc1ccccc1`: “inactive”.
The entry for `Cc1cc(C)c(C2=C(OC(=O)CC(C)(C)C)C3(CCCC3)OC2=O)c(C)c1` is “inactive”; for `CCC(C)c1cc([N+](=O)[O-])cc([N+](=O)[O-])c1OC(=O)C=C(C)C` (stereo not given) it is “inactive”.
The same measure for `O=C(O)C(Br)Br`: “inactive”.
`CNC(=N[N+](=O)[O-])NCC1CCOC1` (stereo not given): the result was inactive.
